# Assay results: PubChem BioAssay (NCI)
# About 83,000 compounds went through this panel and 20% of them were active in at least one assay; those are over-represented in the sample as a whole.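 Cell lines were cultured in 96-well plates, exposed to a single compound concentration, and assessed for percent growth 48 hours later.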 A number with no mark means an inactive call. Activity calls are given as the source filed them. How the source made its calls: active means growth percent below 10; inactive means the rest.
# System: HCT-15 colon
# Assay: NCI-60 one-dose screen, 48 h (100 = growth as untreated, 0 = no growth, -100 = all killed)
# Conditions: 10 µM unless noted
row,Compound,growth
1,COc1ccc2c(c1)c(-c1noc(-c3cn(C)c4ncc(F)cc34)n1)cn2C,84.7%
2,O=C(N/N=C\c1cc(Cl)ccc1O)N/N=C/c1cc(Cl)ccc1O,32.5%
3,O=C(O)c1ccccc1C(F)(F)F,104%
4,CS(=O)(=O)c1cccnn1,108%
5,O=C(Nc1ccc(Oc2ccc(F)cc2)c(Cl)c1)c1cccnn1,77.6%
6,CCC(Br)(CC)C(=O)c1ccc(OCC(=O)O)c(Cl)c1Cl,103%
7,NC(=O)c1cccc(-c2ccc(S(=O)(=O)Nc3ccc4c(c3)N(C(=O)C3CC3)CCC4)cc2)c1,91.9%
8,C#CCC(C(=O)OCC)C(=O)OCC,106%
9,O=[N+]([O-])c1cc(CCl)ccc1OCCBr,91.1%
10,O=C(O)c1cn(C2CC2)c2cc(N3CCN(Cc4cc(Cl)ccc4O)CC3)c(F)cc2c1=O,45.7%
11,Cc1ccc(C2=C/C(=C/c3ccc(Br)cc3)C(=O)N2CCc2ccc(S(N)(=O)=O)cc2)cc1,99.8%
12,COc1ccc(C(=O)/C=C/c2ccccn2)c(O)c1,39.7%
13,Cc1cc(C)c(S(=O)(=O)/N=c2/n(-c3ccccc3)nc3n2CCN3C2=NCCN2)c(C)c1,90.1%
14,Cc1ccc(S(=O)(=O)n2cc(C(=O)C(=O)N3CCCCC3)c3ccccc32)cc1,79.9%
15,COc1cc(C)cc2oc3oc(=N)c(C(=O)c4ccccc4)cc3c(=O)c12,103%
16,COc1ccc(OC)c([N+](=O)[O-])c1C(=O)CNC(C)=O,95.8%
17,Cc1ccc(S(=O)(=O)N/N=C2\CC3CCC2(C)C3(C)C)cc1 (configuration not stated),99.7%
18,O=C(N=c1n(-c2ccccc2)nc2n1CCN2C1=NCCN1C(=O)c1ccc(Cl)cc1)c1ccc(Cl)cc1,57%
19,O=C(NCc1ccc(Cn2c(=O)sn(-c3ccccc3)c2=O)cc1)OCc1ccc2c(Br)cc(Br)c(O)c2n1,-10.2% (active)

row,Compound,growth
1,Cc1nc(Cl)c2c(n1)N(C)c1ccc(Cl)cc1C(C)C2 (configuration not stated),90.5%
2,C=C(C)[C@@H]1CC[C@]2(COCCC#N)CC[C@]3(C)[C@H](CC[C@@H]4[C@@](C)(CCCNCCC#N)[C@H](C(=C)C)CC[C@]43C)[C@@H]12,35.7% [100 µM]
3,O=C(Nc1cccc(F)c1)c1cc(=O)[nH]c2cc(Br)ccc12,28.6%
4,O=C(NCCCNC(=O)OCc1ccc2c(Br)cc(Br)c(O)c2n1)OCc1ccc2c(Br)cc(Br)c(O)c2n1,-34.4% (active)
5,COc1ccc(OC)c(NC=O)c1,103%
6,CCN(CCNc1ccc(C)c2sc3cc(Cl)ccc3c(=O)c12)CC(C)O (configuration not stated),-42.8% (active)
7,CN(C)c1ccc(-c2ccc(-c3ccc(C(=N)N)cc3)s2)cc1,-74.6% (active)
8,CC(=O)OC[C@]12CC[C@@H]([C@@H](C)C(N)=O)[C@@H]1[C@H]1CC[C@@H]3[C@@]4(C)CC[C@H](OC(C)=O)C(C)(C)[C@@H]4CC[C@@]3(C)[C@]1(C)CC2,-44.1% [100 µM] (active)
9,O=C(Nc1ccccc1)Nc1ccc(C(=O)/C=C/c2ccc(N3CCCC3)cc2)cc1,56.8%
10,C#C[C@]1(O)CC[C@H]2[C@@H]3CC=C4c5nc(Nc6ccccn6)sc5CC[C@]4(C)[C@H]3CC[C@@]21C,1.7% (active)
11,Cn1cc(-c2nnc(-c3cn(C)c4ncccc34)o2)c2ccccc21,17.9%
12,O=C1C(Cl)=C(Nc2ccc3cn[nH]c3c2)C(=O)c2ccccc21,-84.1% (active)
13,COc1cc(/C=C/C(=O)/C=C/c2ccc(-n3ccnc3C)cc2)ccc1O,82.4%
14,Nc1cc(Cl)cc2cccnc12,103%
15,CN(C)CCOc1ccc(/C(=C(/CCCl)c2ccccc2)c2ccccc2)cc1,23.9%
16,Nc1cc(N)c(N=Nc2ccc(S(=O)(=O)O)cc2)cc1N=Nc1ccc(-c2ccc(N=Nc3ccc(O)c(C(=O)O)c3)cc2)cc1,103%
17,Cn1cc(-c2noc(-c3cn(C)c4ncc(F)cc34)n2)c2ccccc21,58.2%
18,Nc1ccc(NC(=O)c2ccccc2)c2c1C(=O)c1ccccc1C2=O,99%
